Where “and” joins values, the source holds several entries; their conditions need not be identical. Identical values can stand only once. This is part of a sample that, as a whole, favours compounds with a hit. Of some 83,000 tested, about 20% had one in any assay.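 In brief: 96-well plates, 48 h treatment, single concentration, percent growth endpoint.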 Calls of active or inactive are those of the source.
tested on: SK-OV-3 ovarian; experiment: NCI-60 one-dose screen, 48 h (100 = growth as untreated, 0 = no growth, -100 = all killed); conditions: 10 µM
Method: Growth inhibition of the SK-OV-3 human tumor cell line is measured as a screen for anti-cancer activity. Cells are grown in 96 well plates and exposed to the test compound for 48 hours. Compounds are tested at a single concentration, which is 10^-5 M for most compounds. The reported endpoint is percent growth (GI% or GIPRCNT), where numbers from 0 - 100% represent growth inhibition, and numbers from -100% - 0 represent cell death. For example, a value of 40 represents 60% growth inhibition. A value of 0 means no net growth occurred over the course of the experiment. A value of -40 indicates 40% of cells at the beginning of the experiment died by the end of the experiment. A value of -100 means all cells are dead at the end of the experiment.
NCI-60 Human Tumor Cell Lines Screen was performed using the standard one-dose NCI protocol, which is described in more detail at https://dtp.cancer.gov/discovery_development/nci-60/default.htm.
Compounds with GIPRCNT values below 10 were considered active. Activity score was based on GIPRCNT using the following formula: […]
Score is 0 for GIPRCNT values of 100 or above, 50 for GIPRCNT values of 0, and 100 for GIPRCNT values of -100.

Compound	growth
O=C(O)c1sccc1O	84.5% (inactive)

same assay, conditions: 10 µM unless noted

Compound	growth
CCN(CC)CCCC(C)Nc1ccnc2cc(Oc3ccccc3)ccc12 (stereo not given)	91.2% (inactive) and 97.2% (inactive)
CC(=O)c1ccccc1O	114% (inactive) and 102% (inactive) and 101% (inactive)
COc1cc2c(Nc3ccc(Cl)c(Cl)c3F)ncnc2cc1OCC1C[C@@H]2CN(C)C[C@@H]2C1 (stereo not given in full)	-87.7% (active) and -13.8% (active)
CNC(=O)c1ccc(C)c(-n2c(C)cc(OCc3ccc(F)cc3F)c(Br)c2=O)c1	76.4% (inactive) and 91.3% (inactive)
OC(COc1cccc2ccccc12)CN1CCN(c2ccc(Cl)cc2)CC1 (stereo not given)	88.8% (inactive) and 100% (inactive)
Cc1cccc(/C=C\C(=O)c2ccccc2)c1	101% (inactive)
Cn1cnc([N+](=O)[O-])c1Sc1ncnc2nc[nH]c12	16.9% (inactive)
Nc1n[nH]c(=S)n1-c1ccc(Cl)cc1	102% (inactive)
N#CCCOc1ccccc1	97% (inactive)
NC(=S)NS(=O)(=O)c1ccc(N)cc1	108% (inactive)
COc1cc(C(=O)c2ccc3c(c2)OCO3)cc(OC)c1OC	24.2% (inactive) and 27.7% (inactive)
CNC(=O)c1cccc(-c2ccc3c(N4CCOC[C@@H]4C)nc(N4CCOC[C@@H]4C)nc3n2)c1	-23% (active) and -36.9% (active)
O=C1c2ccccc2C(=O)c2c(NCCNCCO)ccc(NCCNCCO)c21	-4.52% (active) and 27.8% (inactive) and 34.9% (inactive)
CN(C)c1ccc(C(Cc2ccc3ccccc3n2)Cc2ccc3ccccc3n2)cc1	77.5% (inactive) and 99.6% (inactive)
CCOc1ccc2cc(-c3nn(CC4CCNCC4)c4ncnc(N)c34)ccc2c1	91.7% (inactive) and 45.9% (inactive)
CC(C)C(=O)Nc1ccc([N+](=O)[O-])c(C(F)(F)F)c1	80.2% (inactive) and 99.6% (inactive)
O=C1c2ccccc2C(=O)N1/N=C/c1ccc2c(c1)OCO2	97.5% (inactive)
C[N+](C)(C)CN1C(=O)c2ccccc2C1=O	98.1% (inactive)
Cc1cc(C)c(N)c(Br)c1	102% (inactive) and 96% (inactive)

Compound	growth
CC1=CCC2CC1C2(C)C (stereo not given)	114% (inactive) and 99% (inactive)
COc1ccc2cc3[n+](cc2c1OC)CCc1cc2c(cc1-3)OCO2	88.1% (inactive) and 104% (inactive)
Clc1ccc(SSc2ccc(Cl)cc2)cc1	106% (inactive) and 125% (inactive)
CCN(CC)CCc1nc(-c2ccccc2)no1	98.2% (inactive) and 99.6% (inactive)
Cn1c(=O)n(-c2ccc(C(C)(C)C#N)cc2)c2c3cc(-c4cnc5ccccc5c4)ccc3ncc21	-28.9% (active) and -13% (active)
Oc1ccccc1C=NCC1CCC(CN=Cc2ccccc2O)CC1 (stereo not given)	95% (inactive)
CCOC(=O)c1c(C)oc(C)c(C(=O)OCC)c1=O	97.8% (inactive) and 95.3% (inactive)
O=C1OC(Oc2ccc(Br)cc2)(c2ccccc2)c2ccccc21 (stereo not given)	96.1% (inactive) and 110% (inactive)
Nc1ccccc1SC1CC(=O)N(c2cccc3ccccc23)C1=O (stereo not given)	88.6% (inactive)
O=C(Nc1cccc(Cl)c1)c1cc2ccccc2cc1O	-11.7% (active)
CC(C(=O)O)n1cc(C#N)c(=O)[nH]c1=O (stereo not given)	102% (inactive) and 98.6% (inactive)
CC[N+](CC)(CC(=O)Nc1c(C)cccc1C)Cc1ccccc1	102% (inactive) and 107% (inactive)
N#CC(C#N)=C/C=C/c1cccc([N+](=O)[O-])c1	55.6% (inactive) and 35.8% (inactive)
CN1CCN(Cc2occc(=O)c2O)CCN(C)CCN(Cc2occc(=O)c2O)CC1	91% (inactive) and 49.5% (inactive)
N=C1N=C(N)CS1	109% (inactive)
Nc1ccc2ccc(N)cc2c1	91.6% (inactive)
O=CC(O)C(O)C(O)CO (stereo not given)	116% (inactive) and 101% (inactive)
CCOc1ccc2cc(-c3nn(CC4CCN(C)CC4)c4ncnc(N)c34)ccc2c1	83.1% (inactive) and 85.2% (inactive)
OCc1ccccn1	117% (inactive)

same assay, conditions: 100 µM

Compound	growth
O=C(O)c1sccc1O	80.9% (inactive)
